In all, about 48,000 compounds went through this assay and about 13,000 (27%) showed an effect of 50% or more. The list shows a part of the results.
Test system: Wolbachia pipientis
Test: Anti-Wolbachia Cell-Based Screen
Assay type: functional
Design: scale not given: in the data most compounds retested in dose-response had high values
Conditions: 5 µM

`CCN(CC(=O)NC)S(=O)(=O)N1CCCCCC1` was tested. Which “Percent Effect” value did it give?
Its value is -4.569%.

With `Cc1occc1C(=O)N1CCc2ncnc(C3CCOC3)c2CC1` (stereo unspecified) as the compound, how does the “Percent Effect” value read?
Its value is -5.799%.

For `COc1c(CNCc2ccc(N3CCOCC3)nc2)c(C)nn1C`, which “Percent Effect” value is on record?
Its value is -5.256%.

How did the “Percent Effect” value turn out when `CC(Cn1cccn1)NC(=O)N1CCN(Cc2cccs2)CC1` (stereo unspecified) was run?
The value was 7.648%.

`CC1(C)CN(C(=O)CC2CCC2)C[C@]1(C)O` was tested. Which “Percent Effect” value did it give?
Its value is 6.618%.

With `CCn1nnc(NCc2cc(Cl)cc(Cl)c2OC)n1` as the compound, how does the “Percent Effect” value read?
The value was 112%.

Which “Percent Effect” value does the source give for `Cc1nc(C)n(CC2CCCN2CC(=O)N(C)Cc2ccc(C)o2)n1` (stereo unspecified) here?
Its value is 1.913%.

`COc1cccc(CN2CCC(c3nnc(-c4cnc(C)cn4)o3)C2)c1` (stereo unspecified) was tested. Which “Percent Effect” value did it give?
The value was 84.16%.

Which “Percent Effect” value does the source give for `COC(=O)CCCNC(=O)Nc1ccccc1OC` here?
The value was -0.6444%.

How did the “Percent Effect” value turn out when `Cc1csc2ncc(-c3ccnc(N4CCC[C@@H]4CO)n3)c(=O)n12` was run?
Its value is 56.16%.

How did the “Percent Effect” value turn out when `CCc1nc(C2CCCN(C(=O)c3c(C)noc3C)C2)no1` (stereo unspecified) was run?
Its value is 106.3%.

For `CC(C)N(C)Cc1nnc2n1CCN(Cc1ccncc1)CC2.O=C(O)C(F)(F)F.O=C(O)C(F)(F)F.O=C(O)C(F)(F)F`, which “Percent Effect” value is on record?
Its value is -8.532%.

`Cc1cc(C(=O)N2CCO[C@H]3[C@H](OCCN(C)C)CC[C@@H]32)c(C)[nH]1.O=C(O)C(F)(F)F` was tested. Which “Percent Effect” value did it give?
Its value is 104.2%.

Which “Percent Effect” value does the source give for `O=C(c1c[nH]c(=O)[nH]1)N1CCc2ccccc21` here?
Its value is 14.35%.

`CNc1nc(N2C[C@H](NC(=O)CCOC)[C@@H](C3CC3)C2)nc2c1CCC2` was tested. Which “Percent Effect” value did it give?
Its value is -18.85%.

With `CC(C)[C@@H]1CN(c2ncc(F)cn2)C[C@H]1NC(=O)N(C)C` as the compound, how does the “Percent Effect” value read?
Its value is 70.99%.

`Cc1c(C(C)NC2CSCCSC2)cnn1-c1ccc(F)cc1F` (stereo unspecified) was tested. Which “Percent Effect” value did it give?
The value was -0.1798%.

For `Cc1ccsc1C(Cc1ccccc1)NC(=O)CNC(=O)C1CC1` (stereo unspecified), which “Percent Effect” value is on record?
The value was -6.693%.

With `CCn1ncnc1CN(CCOC)Cc1ccc(C)cc1` as the compound, how does the “Percent Effect” value read?
Its value is -0.7993%.

How did the “Percent Effect” value turn out when `N#Cc1nccnc1N1CCN(CCOCc2ccccc2)CC1` was run?
The value was 4.216%.

With `CCOc1cc(CNC(=O)C(C#N)c2nc(C)cs2)ccc1OC(F)F` (stereo unspecified) as the compound, how does the “Percent Effect” value read?
The value was -3.55%.

For `COc1ccc2c(c1)OCC(Cc1ccc(C)nc1N)C2` (stereo unspecified), which “Percent Effect” value is on record?
The value was 95.38%.

How did the “Percent Effect” value turn out when `Cc1nc(CN2CCC3(CC2)NC(=O)CC3c2ccncc2)cs1.O=C(O)C(F)(F)F.O=C(O)C(F)(F)F` (stereo unspecified) was run?
Its value is 104.7%.

With `O=C(O)c1cn(CC2CCCN(c3nc4ccccc4s3)C2)nn1` (stereo unspecified) as the compound, how does the “Percent Effect” value read?
The value was -26.21%.

`CC(=O)N1CCN(Cc2c(C)sc3ccccc23)CC(O)C1` (stereo unspecified) was tested. Which “Percent Effect” value did it give?
The value was -5.1%.

Which “Percent Effect” value does the source give for `Cc1nc(C)n(CC2CCCCN2c2ccnc(-c3ccccc3)n2)n1` (stereo unspecified) here?
Its value is -2.922%.

With `CCN(C)c1ncnc2c1CCN(C(=O)N(C)C)CC2.O=C(O)C(F)(F)F` as the compound, how does the “Percent Effect” value read?
The value was -3.614%.

How did the “Percent Effect” value turn out when `COc1ccc(CNC(=O)c2ccc(Cl)cc2F)cc1C(=O)O` was run?
The value was 25.37%.

For `COc1ccc(F)cc1S(=O)(=O)N1CCC(Oc2ccc(Cl)cn2)CC1`, which “Percent Effect” value is on record?
The value was -6.405%.

Which “Percent Effect” value does the source give for `CS(=O)(=O)NCC1CCCN(C(=O)COCC(F)(F)F)C1` (stereo unspecified) here?
Its value is -5.002%.

Which “Percent Effect” value does the source give for `O=C(Nc1ccc(-c2ccccc2)cn1)C1CCCN1C(=O)C1CC1` (stereo unspecified) here?
Its value is -4.535%.

How did the “Percent Effect” value turn out when `Cn1ccnc1CCNC(=O)C1CCCN(Cc2cccc(F)c2)C1` (stereo unspecified) was run?
Its value is -2.372%.

Which “Percent Effect” value does the source give for `CN(C)C(=O)CCC[S+]([O-])Cc1cc(Cl)ccc1Cl` (stereo unspecified) here?
The value was 0.1259%.

Which “Percent Effect” value does the source give for `CN1C[C@H]2CCN(C(=O)NC3CCCC3)CC[C@H]2S1(=O)=O` here?
Its value is 24.31%.

How did the “Percent Effect” value turn out when `CN(C)C(=O)CN1C[C@@H]2CC[C@H](C1)N(Cc1cc(F)ccc1F)C2` was run?
Its value is 15.49%.

How did the “Percent Effect” value turn out when `Cn1cnc2c1CCN(CCOc1ccc3c(c1)CCC(=O)N3)C2` was run?
The value was -6.768%.

How did the “Percent Effect” value turn out when `Cc1cc(C)n(CCCC(=O)N2CC[C@H]3NCCC[C@]3(CO)C2)n1` was run?
The value was -1.122%.

How did the “Percent Effect” value turn out when `Cc1n[nH]cc1CNCc1cccc(OCC(F)(F)F)c1.Cl` was run?
The value was -11.93%.

For `CCc1nc2c(NCC3COc4c(cccc4OC)C3)ncnc2o1` (stereo unspecified), which “Percent Effect” value is on record?
Its value is -3.271%.

With `CC(C)(C)CN[C@@H]1CO[C@H](CNC(=O)C2CCCC2)[C@H]1O` as the compound, how does the “Percent Effect” value read?
The value was -14.33%.

Which “Percent Effect” value does the source give for `Cc1cc(C(=O)N2CCN(c3nc4c(C(C)C)cccc4s3)CC2)no1` here?
The value was 100.9%.

How did the “Percent Effect” value turn out when `CCN1C(=O)CCCC12CCCN(C(=O)c1ccsc1)C2` (stereo unspecified) was run?
Its value is 0.7078%.

For `CN(Cc1ccccc1)C(=O)CN1CCCCC1Cn1cncn1` (stereo unspecified), which “Percent Effect” value is on record?
Its value is -0.2947%.

Which “Percent Effect” value does the source give for `COc1cc(CN(C)C(=O)NCCNC(=O)C2CC2)ccc1SC` here?
Its value is 6.493%.

How did the “Percent Effect” value turn out when `CC1=C[C@@H](CC#N)[C@H](C(C)C)C[C@H]1CC(=O)N1CCN(C)CC1` was run?
The value was 13.63%.

`CCOc1cc(C(=O)N2CCCC(c3noc(C)n3)C2)ccn1` (stereo unspecified) was tested. Which “Percent Effect” value did it give?
The value was -8.742%.

For `O=C(C1CCC1)N1CCCn2nc(CNc3ncccn3)cc2C1`, which “Percent Effect” value is on record?
The value was 131.9%.

How did the “Percent Effect” value turn out when `CN1CCN2CCN(C(=O)c3cc4ncc(CCO)cn4n3)CC2C1` (stereo unspecified) was run?
The value was -4.032%.

How did the “Percent Effect” value turn out when `N#Cc1cccc(CNc2cc(CO)ccc2Cl)c1` was run?
The value was -41.9%.

With `c1cnn(CC2CCCN2Cc2noc(C3CC3)n2)c1` (stereo unspecified) as the compound, how does the “Percent Effect” value read?
Its value is 88.48%.

How did the “Percent Effect” value turn out when `Cc1cc(C(=O)N2CCC(Nc3cccnc3)CC2)c(C)s1` was run?
The value was 98.75%.

`Cc1noc(C)c1CNC(=O)N1CCC(CO)CC1` was tested. Which “Percent Effect” value did it give?
Its value is -12.65%.

With `CCn1cnnc1CCNc1nc(C)cc(C)c1C#N` as the compound, how does the “Percent Effect” value read?
Its value is 126.1%.

For `COc1cccc(CN2CCCC2c2ccc[nH]2)c1` (stereo unspecified), which “Percent Effect” value is on record?
Its value is 13.97%.

With `COc1ncc(CN2CCC3(CCCN(CC4CCCCC4)C3)C2)cn1` (stereo unspecified) as the compound, how does the “Percent Effect” value read?
Its value is 96.23%.

For `CSCCC(=O)N1CCC(c2nccn2CCN(C)C)CC1`, which “Percent Effect” value is on record?
Its value is -6.399%.

How did the “Percent Effect” value turn out when `COC1CN(C(=O)NC2CCCC2)CCC(=O)N(C)c2ccccc21` (stereo unspecified) was run?
Its value is 116.2%.

With `Cc1cnc2c(c1)N(C(=O)c1ccc(=O)n(C)c1)CCO2` as the compound, how does the “Percent Effect” value read?
The value was 10.48%.

With `Cc1cc(C(=O)NCC2Cn3nnc(C)c3CO2)no1` (stereo unspecified) as the compound, how does the “Percent Effect” value read?
Its value is 3.49%.

For `c1cnnc(N2CCC(c3nnc(Cn4ccnc4)n3C3CC3)CC2)c1`, which “Percent Effect” value is on record?
Its value is -16.04%.

Which “Percent Effect” value does the source give for `O=C(NC1CC1)[C@@H]1CCO[C@@H]2CCN(C3CCOCC3)C[C@H]21.O=C(O)C(F)(F)F` here?
Its value is -6.605%.

From ChEMBL document CHEMBL3988442, “University of Dundee, Small-Polar-MMV Screening Library” (2021)
